Sampled rows, rich in hits. Any-hit rate of the full collection: about 2.4%.
CHRM1 antagonist – blocks human M1 muscarinic receptor. inhibition, % at 3 µM. CHO-K1 hM1, Fluo-8 calcium fluorescence, ACh EC80 antagonist. P11229. 360,000 tested, 1.3% active;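 active = percent inhibition above its own plate's cutoff, namely the mean of that plate's compound wells plus 3 SD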;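 also: peak over basal fluorescence ratio during 140 s after agonist addition; 0% = ACh EC80 plus DMSO and 100% = DMSO alone without agonist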
Target sequence (P11229 whole entry, looked up): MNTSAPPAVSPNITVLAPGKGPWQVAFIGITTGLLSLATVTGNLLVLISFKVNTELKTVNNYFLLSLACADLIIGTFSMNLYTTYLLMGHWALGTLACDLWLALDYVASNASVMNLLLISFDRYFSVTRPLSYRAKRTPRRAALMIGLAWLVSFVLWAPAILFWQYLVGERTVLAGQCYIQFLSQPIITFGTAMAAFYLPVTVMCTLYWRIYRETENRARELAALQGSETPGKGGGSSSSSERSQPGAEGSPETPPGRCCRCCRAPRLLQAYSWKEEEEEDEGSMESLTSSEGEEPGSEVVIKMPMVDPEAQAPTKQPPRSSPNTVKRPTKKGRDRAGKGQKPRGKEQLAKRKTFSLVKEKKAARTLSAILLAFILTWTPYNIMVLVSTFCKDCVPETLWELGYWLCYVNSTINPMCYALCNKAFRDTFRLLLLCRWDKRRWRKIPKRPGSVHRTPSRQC
CHO-K1 Ca PAM – nonselective activator or artifact in parental CHO-K1 calcium assay; ATP EC20, Fluo-8 calcium fluorescence; 0% at ATP EC20, 100% at ATP max; activation, % at 3 µM; 360,000 tested, 0.02% active; AID 602247;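 active = activation above the run cutoff, the mean activation of all test compounds plus 3 SD, cut at about 40% in these data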;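 also: peak over basal fluorescence ratio in a 140 s read after ATP addition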
M1 ag – agonists of human M1 muscarinic receptor; P11229; CHO-K1 hM1, Fluo-8 calcium fluorescence, agonist mode; 0% DMSO, 100% acetylcholine EC100; activation, % at 3 µM; 360,000 tested, 0.33% active; AID 588814;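 active = activation above the run's mean compound activation plus 3 SD, cut at about 16% in these data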;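 also: peak over basal fluorescence ratio within a 140 s kinetic read after compound addition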
M1 PAM – potentiates human M1 receptor response to acetylcholine | P11229 | CHO-K1 hM1, Fluo-8 calcium fluorescence, ACh EC20; 0% = ACh EC20, 100% = maximal ACh | activation, % at 3 µM | 360,000 tested, 0.088% active; in the data active = activation above about 19%, passing the limit was not always enough
CHO-K1 Ca ag – nonselective activator or artifact in parental CHO-K1 cells | 360,000 tested, 0.48% active | activation, % at 3 µM | AID 602248 | Fluo-8 calcium fluorescence; scaled to maximal ATP response, vehicle zero; in the data active = activation above about 15%;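 also: untransfected CHO-K1 host cells lacking M1 receptor as counterscreen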
CHO-K1 Ca antag – counter-screen for M1 antagonists: effect in parental CHO-K1 cells. ATP-induced calcium, Fluo-8 fluorescence. inhibition, % at 3 µM. 360,000 tested, 0.6% active;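 active = inhibition above a per-plate cutoff, the plate's mean sample inhibition plus 3 SD, cut at about 24% in these data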;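 also: 0% = DMSO plus EC80 ATP and 100% = DMSO alone without ATP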
The depositor's hits bear a star.

SMILES	CHRM1 antagonist	CHO-K1 Ca PAM	M1 ag	M1 PAM	CHO-K1 Ca ag	CHO-K1 Ca antag
O=C(CN1C(=O)NC2(CCCC2)C1=O)NNC(=O)c1ccc(Br)cc1	-22	3	2	30*	0	-1
COC(=O)c1ccc(CN2CCCC(C(=O)c3cc(F)ccc3OC)C2)cc1 (configuration not stated)	1	3	10	2	0	1
Nc1c(N(CCC2=CCCCC2)C(=O)COc2ccc(F)cc2Cl)c(=O)[nH]c(=O)n1Cc1ccccc1	11	3	-1	-4	0	-10
O=C(NCCc1ccccc1)c1c[nH]c2c(F)cccc2c1=O	-9	-6	-2	8	4	-4
Cc1ccc(C(O)c2ncc(-c3ccc4ccccc4c3)[nH]2)cc1F (configuration not stated)	-10	0	-4	3	1	2
O=C(NCc1ccccc1C(F)(F)F)c1cccc2c1C(=O)c1ccc(N3CCC(N4CCCCC4)CC3)cc1S2(=O)=O	39*	15	2	-28	11	-1
CCN(CC)CC#CCC(O)(c1ccccc1)C1CCCC1 (configuration not stated)	102*	10	-13	-35	1	-11
CCc1ccc(/C=C2\Oc3c(ccc(O)c3CN3CCN(CCO)CC3)C2=O)cc1	-8	-13	0	1	0	3
CCCNC(=O)c1cc(C2CCCCN2C(=O)c2cc(C(C)(C)C)nn2C)on1 (configuration not stated)	-1	4	-4	-4	1	2
Cc1ccccc1OCC(=O)Nc1ccccc1NC(=O)c1ccco1	1	7	-5	1	4	-12
CC1(C(=O)NS(=O)(=O)c2ccccc2Cl)CCN1C(=O)C1(c2ccc(Cl)cc2)CCC1 (configuration not stated)	-12	-15	-4	4	-1	48*
CC(C)(C)N(Cc1cc2ccccc2[nH]c1=O)C(=O)c1cccc([N+](=O)[O-])c1	57*	-18	-5	-21	0	8
Cc1ccc(C(C)C)c(OCCCCCN2CCOCC2)c1	69*	20	-12	-36	1	-17
CCn1c(=O)c(C(=O)CN(C)CC(=O)Nc2ccccc2Br)c(N)n(Cc2ccccc2)c1=O	-12	-1	-5	7	0	9
COc1ccccc1NS(=O)(=O)c1cccc(NC(=O)Nc2cccc(Cl)c2)c1	19	-12	-3	-10	12	34*
CCOC(=O)c1[nH]ncc1CN1CCCC(C(=O)c2ccc(C(C)(C)C)cc2)C1 (configuration not stated)	38*	-7	-6	-10	1	-6
C=C1C(=O)C23C(O)C1CCC2C12CCCC(C)(COC(C)=O)C1C(O)C3(O)OC2 (configuration not stated)	1	-1	-2	2	1	1
COc1ccc(NC(=S)N(CCCN2CCC(C)CC2)Cc2cccs2)cc1	0	9	-6	1	1	-19
CC(c1ccccc1)n1c(N2CCNCC2)nc2c1c(=O)[nH]c(=O)n2C (configuration not stated)	69*	-17	1	3	0	12
O=C(NCc1ccccc1)C1CCN(S(=O)(=O)c2ccc(N3CCCC3=O)cc2)CC1	-17	16	-1	12	6	-5
Fc1ccc(C(CCCn2nnc(-c3cccnc3)n2)c2ccc(F)cc2)cc1	27*	15	-2	-8	3	3
OC(c1ccccn1)C1CCN(Cc2nc(C(c3ccccc3)c3ccccc3)no2)CC1 (configuration not stated)	-8	13	-12	4	1	-5
CC1CCN(C(=O)CCS(=O)(=O)c2cc3c(cc2Cl)NC(=O)CO3)CC1	-12	20	-1	3	1	-6
COc1c(Cl)cnn(-c2ccccc2)c1=O	4	12	0	3	0	2
Brc1ccc(C2=CC(c3cccs3)n3ncnc3N2)cc1 (configuration not stated)	18	-10	28*	-13	33*	2
SMILES	CHRM1 antagonist	CHO-K1 Ca PAM	M1 ag	M1 PAM	CHO-K1 Ca ag	CHO-K1 Ca antag
O=C(/C=C/c1ccc(Cl)c(Cl)c1)NCCCn1ccnc1	-11	14	-7	5	0	-16
Cc1ccc(C2(C)NC(=O)N(CC(=O)NC(=O)NC(C)(C)C)C2=O)cc1 (configuration not stated)	-9	15	1	8	3	-20
Cc1ccc(C(=O)NN2C(=O)CSC2=S)cc1	6	3	-5	-2	4	-8
CCC(C)c1ccccc1NC(=O)Cc1coc2cc3c(cc12)CCC3 (configuration not stated)	0	10	-7	-3	0	0
CC(C)c1nnc(NC(=O)C2c3ccccc3Oc3ccccc32)s1	45*	17	1	-19	2	-5
NC(=O)c1ccsc1NC(=O)COC(=O)Cc1ccccc1Cl	29	-3	5	-19	19*	11
COCc1nnc(NC(=O)c2ccc(OC)cc2OC)s1	3	-1	-2	6	0	5
NS(=O)(=O)c1ccc(CCNC(=O)CSc2nc3ccccc3c(=O)n2CCC(=O)N2CCCCC2)cc1	-22	5	-5	14	0	-15
COc1ccccc1N(C)S(=O)(=O)c1ccc(C(=O)NCc2ccccc2CN2CCCC2)cc1	36*	13	-6	-14	4	-14
O=C(c1cccc(C(F)(F)F)c1)N(c1ccccn1)C1CCCCC1	-2	16	-9	4	3	0
Cc1cccc[n+]1CC(=O)N1c2ccccc2Sc2ccccc21	99*	13	-13	-34	0	-5
O=C(NC(c1cccnc1)C(F)(F)F)c1cc(COc2ccc3c(c2)CCCC3)on1 (configuration not stated)	42*	-25	2	-9	7	27*
Cc1cc(NC(=O)CS(=O)c2cn(Cc3cccc(Cl)c3)c3ccccc23)no1 (configuration not stated)	-6	12	23*	3	5	4
O=C1NC(=S)NC1(c1ccccc1)c1ccccc1	47*	-8	-9	-29	0	-3
COc1cc(NCC2COc3c(ccc(OC)c3OC)C2=O)c([N+](=O)[O-])cc1OC (configuration not stated)	-2	15	0	1	4	3
C=CCN1C(=O)c2ccc(C(=O)N3CCN(S(=O)(=O)c4ccccc4Br)CC3)cc2C1=O	7	-24	-6	-7	5	-3
O=C(c1c(Cl)cccc1Cl)N1CCN(c2ncccn2)CC1	-2	14	-5	3	2	-10
NC(=O)c1ncc(C(F)(F)F)cc1Oc1cccnc1	9	-4	-4	-13	5	17
O[Si](CCCN1CCCCC1)(c1ccc(F)cc1)C1CCCCC1 (configuration not stated)	97*	15	-6	-26	2	-1
Cc1ccc(S(=O)(=O)NC(C(=O)Oc2ccc3c(C)c(Cl)c(=O)oc3c2)c2ccccc2)cc1 (configuration not stated)	9	0	-6	-3	0	0
CSc1ccccc1NS(=O)(=O)c1ccccc1	-4	-8	-2	8	0	25*

High-throughput results from PubChem BioAssay.
